Screens: PubChem BioAssay, National Center for Advancing Translational Sciences (NCATS)
Rab9 prom act: qHTS Assay for Rab9 Promoter Activators | Huh7 Rab9 promoter-luciferase reporter, luminescence, 24 h | Potency, µM (highest dose often 9.22 µM), usual class: activators | hit rate 2.8% among 320,000; also: nearly all actives have a fitted effect of over 60% in size
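Stable Rab9-luc Huh7, 1500 cells/well, 2 h settle; cmpd in DMSO, 24 h, 37 °C/5% CO2; luciferase reagent 10 min RT; luminescence.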
NPC1 prom act: qHTS Assay for NPC1 Promoter Activators | Huh7 NPC1 promoter luciferase reporter, 24 h | Potency, µM (highest dose often 9.22 µM), most hits filed as activators | hit rate 2.4% among 320,000 | AID 485313, 2010; also: nearly all actives have a fitted effect of over 60% in size
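Huh7 reporter cells (NPC1 promoter driving luciferase) are dosed with compound for 24 h at 37 °C, 5% CO2; luciferase detection reagent is then added and luminescence measured after 10 min at ambient temperature.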
FLuc counter: qHTS profiling assay for firefly luciferase inhibitor/activator using purifed enzyme and Km concentrations of substrates (counterscreen for miR-21 project). Luciferin 4-monooxygenase (Photinus pyralis), P08659. purified FLuc, Km substrates, luminescence inhibition. Potency, µM (doses to about 57.5 µM), usual class: inhibitors. hit rate 6.9% among 360,000. AID 588342, 2011; also: nearly all actives have a fitted effect of over 55% in size
Target sequence (P08659 whole entry, looked up): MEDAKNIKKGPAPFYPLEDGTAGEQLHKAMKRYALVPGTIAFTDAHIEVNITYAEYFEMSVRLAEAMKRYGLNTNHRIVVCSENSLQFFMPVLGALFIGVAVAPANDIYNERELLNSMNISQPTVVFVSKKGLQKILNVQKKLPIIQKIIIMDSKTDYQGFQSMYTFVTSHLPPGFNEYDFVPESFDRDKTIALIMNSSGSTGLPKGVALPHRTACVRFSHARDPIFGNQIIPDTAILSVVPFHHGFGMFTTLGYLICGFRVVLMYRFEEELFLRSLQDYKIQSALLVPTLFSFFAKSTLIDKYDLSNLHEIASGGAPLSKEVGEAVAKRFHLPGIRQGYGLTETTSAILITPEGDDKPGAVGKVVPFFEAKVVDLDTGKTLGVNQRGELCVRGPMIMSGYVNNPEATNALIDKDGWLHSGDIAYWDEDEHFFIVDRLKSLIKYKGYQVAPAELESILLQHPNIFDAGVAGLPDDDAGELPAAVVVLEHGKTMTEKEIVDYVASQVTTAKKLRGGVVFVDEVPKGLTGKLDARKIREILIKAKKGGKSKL
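Purified P. pyralis luciferase, 10 nM final, with Km-level 10 uM D-luciferin and 10 uM ATP in 50 mM Tris acetate pH 7.5, 10 mM Mg acetate, 0.01% Tween-20, 0.05% BSA; 6-point qHTS titration about 60 µM downward; luminescence read.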
KinaseGlo FLuc: Counterscreen for Luciferase (Kinase-Glo TM) Inhibition; Kinase-Glo luciferase, ATP luminescence, 8 min; Luciferin 4-monooxygenase (Photuris pensylvanica), Q27757; hit rate 0.28% among 200,000; Potency, µM (doses to about 38.3 µM), hits mostly inhibitors; also: nearly all actives have a fitted effect of over 60% in size
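Substrate mix (final 50 mM imidazole pH 7.2, 50 mM KCl, 7 mM MgCl2, 10 uM ATP, 0.01% Tween 20, 0.05% BSA) plus pin-tool compound, then Kinase-Glo detection mix; 8 min ambient, luminescence read.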
SMN2 splice up: qHTS Assay for Enhancers of SMN2 Splice Variant Expression | HEK293 SMN2-luciferase splicing reporter, luminescence, 30-36 h | Potency, µM (top dose mostly 46.1 µM), usual class: activators | hit rate 2.8% among 210,000 | AID 1458, 2008; also: nearly all actives have a fitted effect of over 55% in size
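HEK293 cells carry an SMN2 minigene-luciferase reporter in which exon 7 inclusion puts luciferase in frame. Cells were seeded at 2000 cells/well, attached for 10-12 hours, then exposed to compounds for 30-36 hours at 37C before ONE-Glo luminescence.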
ELG1 genotox: qHTS screen for small molecules that induce genotoxicity in human embryonic kidney (HEK293T) cells expressing luciferase-tagged ELG1; HEK293T ELG1-luciferase reporter, luminescence, 16 h; Potency, µM (top dose mostly 46 µM), most hits filed as activators; hit rate 1.3% among 330,000; also: nearly all actives have a fitted effect of over 60% in size
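ELG1-luciferase HEK293T cells, 2,000/well; compound pinned in; 16 hr, 37 °C, 5% CO2; ONE-Glo, 30 min RT; luminescence on CCD imager.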
Hits are given with their value; - = inactive; ? = inconclusive; . = not tested or not shown; [ ] = dose if it differs, or a comment. An excerpt weighted towards active compounds, which were near 7.3% of everything screened. Calls follow the shape of the dose curve; as a rule, active = well fitted curve in the direction sought with a large enough effect; inconclusive = small, poorly fitted or top-dose-only effect, or another doubt; inactive = no such curve, though single readings can be large; an effect the other way counts as inactive or inconclusive.

SMILES	Rab9 prom act	NPC1 prom act	FLuc counter	KinaseGlo FLuc	SMN2 splice up	ELG1 genotox
O=C(NCc1ccccc1)c1ccc(Cn2c(=O)c3cccn3c3cccnc32)cc1	.	.	-	.	.	.
CCOC(=O)c1c(C)[nH]c(N=Nc2cccc(C)c2)c1C	2.82µM	1.78µM	7.57µM	-	7.94µM	2.51µM
Cc1nn(-c2ccccc2)c(C)c1-c1cc(C(=O)N/N=C/c2ccc(O)cc2)[nH]n1	-	-	21µM	.	.	-
COc1ccccc1C(=O)NC(=S)Nc1cccnc1Cl	1µM	1.12µM	2.39µM	.	.	0.82µM
O=C(Cc1n[nH]c(=O)c2ccccc12)OCC(=O)c1ccc2c(c1)OCCO2	-	-	13µM	-	-	?
O=C(COC(=O)c1cccnc1Cl)c1ccc(Cl)s1	.	.	.	.	.	-
CCOc1ccc(/C=N/NC(=O)c2cc3c(OC)cc(OC)c(OC)c3[nH]2)cc1	-[1.84 µM]	-	?	.	.	-
O=C(Nc1ccc2ccccc2c1)c1onc2c1CCCC2	0.56µM	0.4µM	0.95µM	-	8.9µM	?
O=C(NCCc1ccccc1)Nc1cccc(Cl)c1	?	?	17µM	-	-	-
COc1ccc(C(=O)Nc2ccccc2C(=O)O)cc1NC(=O)C(c1ccccc1)c1ccccc1	-	-	13µM	.	.	-
CCc1ccc(NC(=O)C(CC)n2c(=O)c(C(F)(F)F)nc3ccccc32)cc1 (configuration not stated)	.	.	-	.	.	.
Cc1ccc(-c2noc(CN3CCCCC3)n2)cc1	?	?	19µM	-	?	13µM
O=C1CCC2S/C(=C/Nc3ccc(C(F)(F)F)cc3)C(=O)N12 (configuration not stated)	-	-	15µM	-	-	-
CC(=O)NC1=C(OS(=O)(=O)c2ccc(C)cc2)CN(C)C1=O	.	.	.	-[7.66 µM]	-[9.22 µM]	.
CNS(=O)(=O)c1ccccc1C(=N)c1ccccc1	.	.	.	-[7.66 µM]	.	.
CS(=O)(=O)NN1C(=O)c2ccccc2NC1c1ccccc1 (configuration not stated)	-	-	-	.	.	-
CCOc1ccc(-c2cc(CCCC(=O)NCCCOC)no2)cc1	-	-	12µM	-	-	-
Cc1ccc(-c2cc3c(nn2)-c2ccccc2C3=O)cc1	?	?	0.076µM	.	.	?
COc1ccc(N2C(=O)S[C@@H]3CS(=O)(=O)C[C@@H]32)cc1	-	-	-	-	-	-
Cc1ccc2cccc(N=Cc3c(C)[nH]n(-c4ccccc4)c3=O)c2n1	-	-	17µM	.	.	?
COc1ccccc1CNC(=O)CCc1c(C)c2cc3c(C)coc3cc2oc1=O	.	.	-	.	-	.
CCN1C(=O)c2ccc(C(=O)Nc3cccc(C(=O)O)c3)cc2C1=O	?	-	0.269µM	.	.	-
CC(C)NC(=O)c1ccc(CSc2nc3ccncc3n2Cc2cccc(F)c2)cc1	.	.	-	.	-	.
CC(/C=N/NC(=O)c1ccccc1F)=C\c1ccccc1	1.12µM	1.12µM	3.38µM	.	.	?
COc1ccccc1OCCn1c(COc2cc(C)ccc2C)nc2ccccc21	.	.	-	.	-	.
SMILES	Rab9 prom act	NPC1 prom act	FLuc counter	KinaseGlo FLuc	SMN2 splice up	ELG1 genotox
COc1cccc(NC(=O)c2oc3ccccc3c2NC(C)=O)c1	3.5µM	?	?	-	?	?
COc1cccc(NC(=O)CSC2=Nc3ccccc3N=C(c3ccc(F)cc3)C2)c1	.	.	-	.	.	.
CCn1c(CC(=O)Nc2cccc(OC)c2)nnc1SCC(=O)Nc1nccs1	-	-	-	-	-	-
CC12C=C(/C=C/CCc3ccco3)C(C)(C1)[C@H](CCc1ccco1)CC2=O (some centres not stated)	.	.	.	-	-	.
COC(=O)C1CCN(C(=O)/C=C/c2ccc3c(c2)OCO3)CC1	1.3µM	0.79µM	?	.	.	?
Cc1ccc(C(=O)Oc2cccc(-n3cnnn3)c2)cc1	-	-	?	-	-	?
CC(C)(C)OC(=O)N/N=C/c1ccc(Br)cc1	1.6µM	?	12µM	-	11µM	?
O=C(c1cnccn1)N1CCC[C@@]2(CCN(Cc3ccccc3)C2)C1	.	.	.	-	-	.
O=C(Nc1ccc2c(c1)Cc1ccccc1-2)c1ccco1	0.4µM	0.79µM	2.1µM	-	11µM	3.3µM
c1ccc(CNc2ncnc3nc[nH]c23)nc1	-	-	-	-	-	-
Cc1ccc(-c2cn(-c3ccccc3)c(=S)[nH]2)cc1C	0.13µM	1.1µM	12µM	.	.	3.3µM
